In the library only some 3.5% were active in any assay of this set; here they are far more common.
Bead autofluor: counter-screen for toxin protease inhibitors: compound fluorescence; compound autofluorescence counterscreen, microsphere flow cytometry; hits give high values; fluorescence intensity (concentration not given with the values); actives 3.1% (n = 360,000); in the data active = fluorescence intensity above about 16000; inconclusive = no clear call, values can overlap the other calls
BoNT F protease: BoNT F light chain protease inhibition; Multiplex microsphere protease cleavage assay, flow cytometry; inhibition, % at 10 µM; actives 0.22% (n = 360,000); AID 588497; in the data active = inhibition above about 35%, passing the limit was not always enough; inconclusive = no clear call, values can overlap the other calls; note: plate controls were buffer without enzyme for full effect and enzyme alone for no effect
Anthrax LF inh2: anthrax lethal factor protease inhibition | actives 0.12% (n = 360,000) | inhibition, % at 10 µM | P15917 | multiplex microsphere protease cleavage assay, LF | AID 588501; note: plate controls were buffer without enzyme for full effect and enzyme alone for no effect
Target sequence (P15917 whole entry, looked up): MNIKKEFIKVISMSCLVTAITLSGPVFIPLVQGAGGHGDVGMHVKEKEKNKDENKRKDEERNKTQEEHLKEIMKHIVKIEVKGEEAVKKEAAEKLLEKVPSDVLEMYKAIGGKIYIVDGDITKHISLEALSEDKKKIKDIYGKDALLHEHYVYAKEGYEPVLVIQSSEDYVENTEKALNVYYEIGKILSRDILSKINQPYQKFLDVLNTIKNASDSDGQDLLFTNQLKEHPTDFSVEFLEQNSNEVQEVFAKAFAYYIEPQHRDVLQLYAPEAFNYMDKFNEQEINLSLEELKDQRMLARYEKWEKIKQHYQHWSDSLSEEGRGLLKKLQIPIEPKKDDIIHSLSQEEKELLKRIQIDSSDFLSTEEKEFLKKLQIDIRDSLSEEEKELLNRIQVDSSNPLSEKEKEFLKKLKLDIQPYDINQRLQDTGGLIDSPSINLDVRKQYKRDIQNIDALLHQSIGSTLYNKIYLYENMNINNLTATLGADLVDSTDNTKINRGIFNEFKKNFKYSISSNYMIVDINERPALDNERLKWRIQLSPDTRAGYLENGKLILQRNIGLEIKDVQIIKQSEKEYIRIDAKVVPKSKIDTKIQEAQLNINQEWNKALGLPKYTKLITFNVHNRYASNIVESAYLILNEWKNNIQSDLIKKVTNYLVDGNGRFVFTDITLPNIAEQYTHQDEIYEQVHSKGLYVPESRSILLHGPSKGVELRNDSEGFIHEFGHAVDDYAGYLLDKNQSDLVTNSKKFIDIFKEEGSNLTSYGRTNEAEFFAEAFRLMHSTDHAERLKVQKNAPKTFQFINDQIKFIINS
BoNT-A LC inh2: inhibitors of Botulinum neurotoxin A light chain protease | multiplex microsphere protease substrate cleavage, flow cytometry | inhibition, % at 10 µM | actives 0.17% (n = 360,000) | AID 588499; note: plate controls were buffer without enzyme for full effect and enzyme alone for no effect
Starred values were filed as active, the others as inactive; u = inconclusive. Cut-off read from the data, not from the text of the source, unless noted: active = inhibition above about 30%; inconclusive = no clear call, values can overlap the other calls; inactive = below that.

SMILES	Bead autofluor	BoNT F protease	Anthrax LF inh2	BoNT-A LC inh2
COc1cccc(NC(=O)c2cccc(S(=O)(=O)N3CCN(Cc4ccccc4)CC3)c2)c1	u	12	-8	6
CC1CCCCC1NC(=O)COC(=O)c1ccc(S(=O)(=O)NCc2ccco2)cc1 (centres undefined)	21167*	6	-7	4
O=C1c2ccccc2C(=O)N1CCc1nc(-c2cccnc2)no1	4529	-7	-3	1
Cc1ccc(C)c(S(=O)(=O)N2CCN(C(=O)c3cnccn3)CC2)c1	23149*	1	-3	0
Cc1cccc2sc(NC(=O)CSCc3ccccc3)nc12	23019*	1	-1	u
c1ccc2c3c(cc(N4CCOCC4)c2c1)OC1(N2CCOCC2)CCCCC1O3 (centres undefined)	4432	36*	2	4
O=C(NCc1ccc(Cl)nc1)c1ccc2nc([C@@H]3O[C@H](CO)[C@H](O)[C@H](O)[C@H]3O)[nH]c2c1	3007	1	2	0
CCOCCCNC(=O)c1c(C)c(C(=O)OCC)n(C)c1C	18479*	8	-8	u
O=C1N(Cc2cccc(Cl)c2)C[C@@H]2C[C@@H](c3cccc4cccnc34)N3CCC[C@@]123	24208*	1	-10	2
OC(CNCc1ccccc1)Cn1ccc2ccccc21 (centres undefined)	3758	-30	-3	2
CC1(C(=O)Nc2cccc(Oc3ccccc3)c2)CCN1C1Cc2ccccc2C1 (centres undefined)	3856	1	6	0
COc1cc(NC(=O)Cn2c([N+](=O)[O-])cnc2C)c(OC)cc1Cl	3641	-11	-4	1
O=C(CCN1CCN(CCO)CC1)Nc1ccc(OCc2ccccc2)cc1	19226*	2	3	2
COc1ccc(C(=O)NNC(=O)CSc2nnc(COc3ccccc3)n2C)cc1	16210*	-2	-7	0
CC1(c2nnnn2-c2ccc3c(c2)OCCO3)CCC(=O)N1CCOc1ccccc1 (centres undefined)	6008	5	3	1
COc1ccccc1N1CCc2c(C)nc3c(OC)cccc3c21	22775*	-6	1	-2
COCCN1C(=O)CCC1(C)c1nnnn1-c1ccc2c(c1)OCCO2 (centres undefined)	6077	4	0	0
Nc1c(N2CCOCC2)cc(Cl)c2nonc12	23187*	-3	-2	u
CC(C)(C)c1ccc(CC(=O)N2CCC2(C)C(=O)NCc2cccs2)cc1 (centres undefined)	3358	0	-1	0
C(C#CCN1CCOCC1)#CCN1CCOCC1	2692	9	-6	0
CC(CC(=O)Nc1ccc2c(c1)c(=O)n(C)n2-c1ccc2ccccc2c1)C(F)(F)F (centres undefined)	3656	1	1	0
CN(C)CCNC(=O)c1ccccc1	20030*	4	-18	2
N#C/C(=C/c1ccc(Sc2nc3ccccc3[nH]2)o1)c1cccc(Br)c1	2873	-3	-1	0
O=C(Nc1ccc2c(c1)OCCO2)C(c1cc2ccccc2o1)N1CCN(C/C=C/c2ccccc2)CC1 (centres undefined)	6170	-8	0	0
COc1ccc(CN2C[C@@H](CO)O[C@@H](n3cnc4c(N(C)C)ncnc43)C2)cc1	4031	-7	-5	-1
SMILES	Bead autofluor	BoNT F protease	Anthrax LF inh2	BoNT-A LC inh2
CCCCn1nnnc1C1(C)CCC(=O)N1CCOC (centres undefined)	5490	-3	4	1
O=C(NNC(=O)c1ccc(SCC2CCCO2)c([N+](=O)[O-])c1)c1ccc(Cl)c([N+](=O)[O-])c1 (centres undefined)	21281*	5	-1	6
CCS(=O)(=O)N1CCC2(CC1)OCCN2S(=O)(=O)c1ccccc1	3769	5	-9	0
COc1ccc(OC)c(C(=O)COC(=O)c2ccccc2O)c1	22401*	2	0	2
O=C(NCc1ccccc1)Oc1cccc(Cl)c1	19856*	0	0	2
O=C(CCSCCc1ccccn1)Nc1ccc(Br)cn1	23488*	0	0	1
Nc1ccc(Nc2ccncc2)cc1	3538	-4	-3	0
C=CCC[C@@H](Cc1ccc(F)cc1)C(=O)OCCNC(=O)[C@H](CC=C)CC(=O)NCCO	3687	0	-5	0
CC(C)OC(=O)CSc1nnc(Cc2ccccc2)n1Cc1ccco1	19241*	-1	-9	2
C[C@@H]1CN([C@H](C)CO)C(=O)c2cc(Br)cnc2O[C@@H]1CN(C)C(=O)C1CCOCC1	4359	-9	-6	-1
COc1cccc(-c2nnn(CCC(=O)O)n2)c1	19600*	3	1	u
CCCCc1c(-c2ccccc2F)ncn1CCc1ccccc1OC	6170	-1	4	0
CCN1C(=O)CSc2ccc(C(=O)NCc3ccco3)cc21	16140*	4	0	2
